Hit rate of the full screen: of about 360,000 compounds, about 1,100 (0.31%) were called active. The list comes from a sample in which actives are over-represented; it also holds similar structures and randomly drawn compounds. A number with no mark means an inactive call. No stated cut-off is given here; in the data, active means activity change below about -30%; inactive means the rest.
On the % scale 0 is the no-effect control and ±100 the full control effect.

This assay has as its system cytosolic chaperonin (CCT/TRiC complex). Nature of the assay: High-Throughput Screening for Modulators of Cytosolic Chaperonin Activity. Particulars: purified chaperonin ATPase assay, HTRF ADP detection, 30 min; hits give low values. In outline:
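First, chaperonin was dispensed at 40 nM or 20 nM final depending on batch activity. Next, compounds were pinned at 76 uM and ATP added at 10 uM. After 30 min at 37 °C, ADP detection reagents ran 30 min at ambient temperature.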
Background: Time-resolved FRET reads energy transfer from a long-lived donor to a nearby acceptor.
Turning to `CCc1cc(CNC(=O)CC2C(=O)NCCN2CC2CCCCC2)on1` (stereo unspecified), the activity change is -0.174%. In the case of `CCCc1nc2c(C)cc(-c3nc4ccccc4n3C)cc2n1Cc1ccc(-c2ccccc2C(=O)O)cc1` it was -0.702%; in that of `O=C(Nc1cc(-c2nc3ncccc3o2)ccc1Cl)c1ccco1`, -2.43%; in that of `CC(C)(C)OC(=O)CNC(=O)c1[nH]cnc1C(=O)N[C@@H](CCCCN)C(=O)OC(C)(C)C`, 0.783%.

As to `O=C(NCCCN1CCCCC1)C1CC(=O)N(CCc2ccccc2)C1` (stereo unspecified), the activity change is 0.88%. As for `COc1cccc(CC2(CO)CCN(Cc3cnc(-c4cccc(C)c4)nc3)CC2)c1`, the activity change was -1.28%.

As to `CCN(CC)CCCN=C(N)N`, the activity change was -0.0838%. Take `Cc1c(CN2CCC(CO)(CCOc3ccccc3)CC2)[nH]c2ccc(Cl)cc12`: the activity change was -56% (active). In the case of `Cc1ccc(-n2ncc3c2CC(C)(C)CC3NC(=O)Cc2c(C)noc2C)cc1` (stereo unspecified) it was 1.55%; in that of `C/C(Cc1ccccc1)=N\NC(=O)CNC(=O)c1ccccc1Cl`, 0.921%; in that of `Cc1ccc(S(=O)(=O)/N=C(/NC(=S)Nc2c(C)n(C)n(-c3ccccc3)c2=O)c2ccccc2)cc1`, -1.68%. The same measure for `COC(=O)c1ccc(-n2cnc3ccccc32)nc1`: -67.7% (active).

As to `S=c1nccc(-c2cc(Cl)sc2Cl)[nH]1`, the activity change was -49.1% (active). In the case of `Cc1[nH]n(C)c(=O)c1C(=O)c1c(-c2c(Cl)cccc2Cl)noc1C`, the activity change is -45.8% (active). In the case of `O=C(CS(=O)(=O)c1ccccc1)Nc1ccc(S(=O)(=O)Nc2ccccn2)cc1`, the activity change was 0.548%.

Take `O=C(NCCCN1CCOCC1)c1cc(-c2ccccc2F)no1`: the activity change was 1.6%.

For the compound `O=C(NCCC1CCCCN1S(=O)(=O)c1ccc(Cl)cc1)C(=O)NCc1ccco1` (stereo unspecified), the activity change was 2.22%.

Consider `O=C(CSCc1c(Cl)cccc1Cl)NN1C(=O)c2ccccc2C1=O`, for which the activity change is -44% (active). In the case of `Cc1nn(CC(=O)NC2CCCCC2)c(=O)c2cccn12` it was 0.008%; in that of `CCOC(=O)CSc1ncc(-c2cccc(Cl)c2)cn1`, -0.564%; in that of `CSCCC(NC(=O)C1CCC(C)CC1)C(=O)NCc1ccco1` (stereo unspecified), -5.62%. In the case of `Cc1onc(-c2c(Cl)cccc2Cl)c1C(=O)c1c[nH]c(C(=O)NC2CC2)c1` it was 0.407%; in that of `COc1cccc(-c2nn(-c3ccccc3)cc2/C=C(\C#N)C(=O)NCCCn2ccnc2)c1`, -0.966%.

In the case of `COc1ccc(CCNS(=O)(=O)c2ccc(C(=O)NCc3ccco3)cc2)cc1OC`, the activity change is -2.3%. Take `O=C(NCc1ccccc1)C(=O)NCC1OCCN1S(=O)(=O)c1ccc(Br)cc1` (stereo unspecified): the activity change is -1.3%. The same measure for `COC(=O)[C@@H](NC(=O)NCc1cccc(OC)c1)C(C)C`: -2.29%.
